This is an account of results in PubChem BioAssay (EPA / NIEHS).

SMILES strings stand for the structures. Active and inactive are the calls of the source. The calls were made as follows: active = hit-call score of the fitted dose curve at least 0.9, where 1 is the maximum; inactive = score below 0.9.

A word on the AC50: it is the midpoint of the concentration-response curve, whichever way the signal moves.

Assay [1] addresses CCAAT/enhancer-binding protein beta (Homo sapiens) (UniProt P17676). The assay is described as follows: ATG_C_EBP_CIS: Attagene CIS-FACTORIAL HepG2 Assay for human CCAAT/Enhancer Binding Protein (C/EBP) beta (AID 2282927). As to conditions: HepG2 Attagene cis-factorial transcription factor reporter; actives raise or lower the signal. Put shortly: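 HepG2 transiently transfected with multiplexed reporter units under cis-regulatory promoters reporting endogenous C/EBPb activity. After 24 h exposure, reporter mRNA assayed by RT-PCR, fluorescent labelling, HpaI digestion and capillary electrophoresis; bidirectional fitting versus DMSO.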

Assay [2] can be described thus: ATG_DR4_LXR_CIS: Attagene CIS-FACTORIAL HepG2 Assay for human Liver X Receptor (LXR), DR4 submotif (AID 2282929). As to conditions: HepG2 Attagene DR4 cis-reporter, mRNA transcription; actives raise or lower the signal. Put shortly:
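Total RNA from 24 h-treated, MRTU-transfected HepG2 cells underwent reverse transcription, PCR, fluorescent primer extension and restriction digestion before capillary electrophoresis. Both increases and decreases in reporter signal were fitted against DMSO.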

Assay [3] in a line: ATG_AP_2_CIS: Attagene CIS-FACTORIAL HepG2 Assay for human Activator Protein 2 (AP-2) (AID 2282932). As to conditions: HepG2 AP-2 cis-reporter, Attagene transcription factor profiling; actives raise or lower the signal. In short, it runs like this: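 Liver-derived HepG2 line, cis-reporter system measuring endogenous factors; 24 h dosing; reporter mRNA detected by fluorescent RT-PCR and capillary electrophoresis.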

For assay [4], the target named is Transcription factor E2F1 (Homo sapiens) (UniProt Q01094). The experiment in a line: ATG_E2F_CIS: Attagene CIS-FACTORIAL HepG2 Assay for human E2F Transcription Factor 1 (AID 2282935). As to conditions: HepG2 Attagene cis-reporter, E2F reporter RNA transcripts; actives raise or lower the signal. Put shortly: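 Liver-derived HepG2 cells expressing transfected promoter-driven reporter units received test chemical for 24 hours. Signal gains or losses were fitted bidirectionally against DMSO.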

Assay [5] in a line: ATG_E_Box_CIS: Attagene CIS-FACTORIAL HepG2 Assay for human Enhancer Box (E-box) (AID 2282936). As to conditions: HepG2 E-box cis-reporter transcription, actives raise or lower the signal. In short, it runs like this: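 In this cell-based setup, HepG2 cells bearing transfected promoter-driven reporter units were exposed to chemicals for 24 h; reporter transcripts were amplified, 6-FAM-labelled, cut with HpaI and sized by capillary electrophoresis.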

Assay [6] in a line: ATG_M_19_CIS: Attagene CIS-FACTORIAL HepG2 Assay for M19 Transcription Factor (Internal Marker) (AID 2282939). As to conditions: HepG2 Attagene CIS-FACTORIAL M19 internal marker reporter; actives raise or lower the signal. In short, it runs like this:
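Chemical-treated HepG2 (24 h) with MRTU constructs; reporter transcripts detected by fluorescent RT-PCR fragment analysis on capillary electrophoresis. Internal background marker, DMSO as baseline.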

The nature of assay [7]: ATG_GLI_CIS: Attagene CIS-FACTORIAL HepG2 Assay for human Zinc Finger Protein GLI1 (AID 2282945). As to conditions: HepG2, Attagene cis-factorial reporter mRNA, GLI element; actives raise or lower the signal. In short, it runs like this:
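Transiently transfected HepG2 cells report endogenous transcription factor activity via cis-element-driven reporter units. After 24 h compound exposure, reporter mRNA was measured by RT-PCR with capillary electrophoresis; bidirectional fitting against DMSO baseline.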

A short description of assay [8]: ATG_ISRE_CIS: Attagene CIS-FACTORIAL HepG2 Assay for human Interferon Regulatory Factor 1 (IRF1) binding to an Interferon-Stimulated Response Element (ISRE) (AID 2282948). As to conditions: HepG2 ISRE cis-reporter (Attagene), mRNA transcription readout; actives raise or lower the signal. Put shortly: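 Endogenous transcription factor activity read as reporter transcript abundance via RT-PCR and capillary electrophoresis. HepG2 cells transiently transfected, 24 h chemical exposure. Gain or loss fitted against DMSO baseline.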

Assay [9] in a line: ATG_M_32_CIS: Attagene CIS-FACTORIAL HepG2 Assay for M32 Transcription Factor (Internal Marker) (AID 2282949).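 Also: background control marker of the multiplexed CIS panel rather than a real target.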 As to conditions: HepG2 Attagene cis-factorial M32 reporter, mRNA; actives raise or lower the signal. Put shortly:
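HepG2 transfectants (cis-regulated reporter transcription units) dosed 24 h. Reporter mRNA by RT-PCR plus CE, analysed as gain or loss relative to DMSO.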

Assay [10] in a line: ATG_PXRE_CIS: Attagene CIS-FACTORIAL HepG2 Assay for human Pregnane X Receptor Element (PXRE) (AID 2282957). As to conditions: HepG2 Attagene CIS-FACTORIAL PXRE reporter, mRNA; actives raise or lower the signal. In short, it runs like this:
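Bidirectional activity, baselined to DMSO, derived from reporter mRNA fluorescence (RT-PCR plus capillary electrophoresis) in HepG2 cells bearing cis-promoter reporter units, 24 h exposure.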

The nature of assay [11]: ATG_Sox_CIS: Attagene CIS-FACTORIAL HepG2 Assay for human SRY-box transcription factor (SOX) (AID 2282960). As to conditions: HepG2 Attagene cis-factorial SOX reporter, mRNA; actives raise or lower the signal. In short, it runs like this: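 HepG2, cis reporter units, 24 h exposure. Reporter mRNA: RT-PCR → FAM labelling → HpaI → CE fluorescence. Bidirectional fit vs DMSO.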

For assay [12], the target named is Transcription factor Sp1 (Homo sapiens) (UniProt P08047). The experiment in a line: ATG_Sp1_CIS: Attagene CIS-FACTORIAL HepG2 Assay for human Specificity Protein 1 (Sp1) (AID 2282961). As to conditions: HepG2 Sp1 cis-reporter transcription, actives raise or lower the signal. Put shortly:
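Liver-derived HepG2 cells, cis-element reporter library, 24 h treatment; RNA isolated, cDNA amplified with reporter-specific primers, FAM-labeled fragments sized on capillary analyzer. DMSO baseline, bidirectional curve fit.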

Assay [13] has as its target Signal transducer and activator of transcription 3 (Homo sapiens) (UniProt P40763). The assay is described as follows: ATG_STAT3_CIS: Attagene CIS-FACTORIAL HepG2 Assay for human Signal Transducer and Activator of Transcription 3 (STAT3) (AID 2282963). As to conditions: HepG2, Attagene cis-factorial STAT3 reporter transcription; actives raise or lower the signal. Put shortly:
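Fluorescence intensity of 6-FAM-labelled reporter fragments, separated by capillary electrophoresis after RT-PCR, gave the signal. Cells were HepG2 transfected with cis-element reporter units and treated 24 h; fitting was bidirectional relative to DMSO.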

A short description of assay [14]: ATG_TA_CIS: Attagene CIS-FACTORIAL HepG2 Assay for human TA Basal Promoter (AID 2282964). As to conditions: HepG2 Attagene CIS-factorial TA basal promoter reporter; actives raise or lower the signal. In short, it runs like this:
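Background internal-marker endpoint from a 52-component HepG2 cis-reporter panel. Cells treated 24 h; reporter transcripts quantified via RT-PCR and CE fluorescence against DMSO baseline.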

Assay [15] is described as follows: ATG_TCF_b_cat_CIS: Attagene CIS-FACTORIAL HepG2 Assay for human T-Cell-Factor with beta-catenin (TCF/b-cat) (AID 2282965). As to conditions: HepG2 TCF/beta-catenin cis-reporter transcription, actives raise or lower the signal. Put shortly:
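HepG2 cells transiently transfected with cis-promoter-driven multiplexed reporter units; reporter mRNA measured 24 h after dosing by RT-PCR, FAM labelling, HpaI digestion and capillary electrophoresis. Bidirectional fitting relative to DMSO baseline.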

Assay [16] can be described thus: ATG_TAL_CIS: Attagene CIS-FACTORIAL HepG2 Assay for human TAL Basal Promoter (AID 2282966).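 Also: background control endpoint measuring basal TAL promoter reporter mRNA not a specific factor.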 As to conditions: HepG2 Attagene cis-factorial TAL promoter reporter; actives raise or lower the signal. In short, it runs like this:
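Human hepatoma HepG2 cells, transfected with promoter-regulated reporter units, were treated 24 h. Reporter transcript levels, measured through RT-PCR and capillary electrophoresis, were fitted for gain or loss relative to DMSO.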

The target in assay [17] is X-box-binding protein 1 (Homo sapiens) (UniProt P17861). The experiment in a line: ATG_Xbp1_CIS: Attagene CIS-FACTORIAL HepG2 Assay for human X-box Binding Protein 1 (XBP1) (AID 2282972). As to conditions: HepG2 XBP1 cis-element reporter, Attagene multiplex; actives raise or lower the signal. Put shortly: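 Reporter transcripts were quantified by RT-PCR with fluorescent primer extension and capillary electrophoresis after 24 h chemical exposure. Cells: transiently transfected HepG2 carrying cis-regulated reporter constructs; data fitted bidirectionally relative to DMSO.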

The target in assay [18] is Transcriptional activator Myb (Homo sapiens) (UniProt P10242). The experiment in a line: ATG_Myb_CIS: Attagene CIS-FACTORIAL HepG2 Assay for human Myeloblastosis (Myb) Proto-Oncogene Transcription Factor (AID 2282986). As to conditions: HepG2 Attagene CIS-FACTORIAL Myb reporter transcription; actives raise or lower the signal. In short, it runs like this:
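After 24 h of compound dosing, total RNA from transfected HepG2 cells is reverse-transcribed and the reporter sequences amplified, labeled and separated by capillary electrophoresis. Values come from bidirectional fitting against DMSO.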

Assay [19] concerns the target Myc proto-oncogene protein (Homo sapiens) (UniProt P01106). The assay is described as follows: ATG_Myc_CIS: Attagene CIS-FACTORIAL HepG2 Assay for human Myelocytomatosis (Myc) Proto-Oncogene Transcription Factor (AID 2282990). As to conditions: HepG2, Attagene cis-reporter transcription factor activity; actives raise or lower the signal. Put shortly:
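Transiently transfected HepG2 cells bearing cis-promoter reporter units for endogenous transcription factors; 24 h exposure. Reporter mRNA measured by RT-PCR, 6-FAM primer extension, HpaI cut and capillary electrophoresis; bidirectional fit relative to DMSO.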

Assay [20] is described as follows: ATG_Oct_MLP_CIS: Attagene CIS-FACTORIAL HepG2 Assay for human Octamer-Binding Transcription Factor (Oct) (AID 2282993). As to conditions: HepG2 Attagene cis-factorial Oct reporter, mRNA; actives raise or lower the signal. Put shortly:
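Using HepG2 cells bearing transfected cis-reporter constructs, mRNA induction was read after 24 h by fluorescent RT-PCR and capillary electrophoresis, with DMSO defining baseline for gain- or loss-of-signal fits.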

Chain of Myc proto-oncogene protein (Homo sapiens) (P01106 whole entry, looked up): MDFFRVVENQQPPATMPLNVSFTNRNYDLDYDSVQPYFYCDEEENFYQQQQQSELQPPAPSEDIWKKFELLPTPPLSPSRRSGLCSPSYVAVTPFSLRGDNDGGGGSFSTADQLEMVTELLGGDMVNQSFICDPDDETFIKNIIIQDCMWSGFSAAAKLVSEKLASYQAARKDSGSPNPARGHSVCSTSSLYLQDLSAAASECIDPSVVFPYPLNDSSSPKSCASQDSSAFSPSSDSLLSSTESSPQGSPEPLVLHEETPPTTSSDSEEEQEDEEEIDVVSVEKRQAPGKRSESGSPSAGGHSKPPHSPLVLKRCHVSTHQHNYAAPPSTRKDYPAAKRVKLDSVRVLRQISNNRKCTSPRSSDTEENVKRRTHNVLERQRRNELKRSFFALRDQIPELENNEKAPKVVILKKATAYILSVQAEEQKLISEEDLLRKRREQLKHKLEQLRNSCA
Chain of Transcription factor E2F1 (Homo sapiens) (Q01094 whole entry, looked up): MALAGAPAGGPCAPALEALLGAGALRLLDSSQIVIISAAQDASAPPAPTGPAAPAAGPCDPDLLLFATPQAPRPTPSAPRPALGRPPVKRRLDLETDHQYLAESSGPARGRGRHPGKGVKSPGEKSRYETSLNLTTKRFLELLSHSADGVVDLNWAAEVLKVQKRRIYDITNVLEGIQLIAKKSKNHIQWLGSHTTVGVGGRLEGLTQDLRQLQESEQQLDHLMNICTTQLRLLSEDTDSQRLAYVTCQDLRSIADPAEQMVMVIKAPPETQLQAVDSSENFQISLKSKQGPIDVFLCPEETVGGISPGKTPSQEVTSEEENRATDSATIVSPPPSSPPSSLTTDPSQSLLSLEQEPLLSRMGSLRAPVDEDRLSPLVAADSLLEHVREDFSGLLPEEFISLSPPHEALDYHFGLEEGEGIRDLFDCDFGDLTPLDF
Chain of Transcription factor Sp1 (Homo sapiens) (P08047 whole entry, looked up, the tested form may be a part): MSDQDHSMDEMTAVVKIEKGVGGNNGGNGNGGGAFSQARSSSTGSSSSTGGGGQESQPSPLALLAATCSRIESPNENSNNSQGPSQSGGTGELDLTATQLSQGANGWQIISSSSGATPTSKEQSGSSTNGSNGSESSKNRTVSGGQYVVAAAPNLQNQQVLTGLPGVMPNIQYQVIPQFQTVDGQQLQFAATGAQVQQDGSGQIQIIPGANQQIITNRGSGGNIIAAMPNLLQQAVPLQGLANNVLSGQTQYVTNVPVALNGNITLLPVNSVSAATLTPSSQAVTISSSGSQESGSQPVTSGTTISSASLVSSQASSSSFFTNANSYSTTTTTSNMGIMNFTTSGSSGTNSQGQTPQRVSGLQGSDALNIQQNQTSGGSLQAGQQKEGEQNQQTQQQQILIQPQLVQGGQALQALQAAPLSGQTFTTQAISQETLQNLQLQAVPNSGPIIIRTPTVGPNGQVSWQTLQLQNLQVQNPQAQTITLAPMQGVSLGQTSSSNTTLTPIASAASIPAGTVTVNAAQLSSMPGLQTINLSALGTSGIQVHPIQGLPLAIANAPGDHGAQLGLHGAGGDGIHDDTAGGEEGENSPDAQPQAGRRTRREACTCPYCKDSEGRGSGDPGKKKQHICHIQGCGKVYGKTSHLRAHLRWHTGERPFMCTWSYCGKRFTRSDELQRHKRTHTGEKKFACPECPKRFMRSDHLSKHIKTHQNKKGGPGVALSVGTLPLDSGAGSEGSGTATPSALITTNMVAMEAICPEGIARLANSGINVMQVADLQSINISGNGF
Chain of CCAAT/enhancer-binding protein beta (Homo sapiens) (P17676 whole entry, looked up): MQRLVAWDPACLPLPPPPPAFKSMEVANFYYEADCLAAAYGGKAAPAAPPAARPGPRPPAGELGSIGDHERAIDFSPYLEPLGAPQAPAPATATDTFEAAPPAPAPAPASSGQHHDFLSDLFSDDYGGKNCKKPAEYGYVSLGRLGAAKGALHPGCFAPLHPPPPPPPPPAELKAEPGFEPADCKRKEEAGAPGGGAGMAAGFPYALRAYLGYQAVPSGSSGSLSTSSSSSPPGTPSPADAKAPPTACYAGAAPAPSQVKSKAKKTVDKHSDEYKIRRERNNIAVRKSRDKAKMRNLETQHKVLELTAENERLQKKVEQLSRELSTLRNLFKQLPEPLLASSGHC
Chain of X-box-binding protein 1 (Homo sapiens) (P17861 whole entry, looked up): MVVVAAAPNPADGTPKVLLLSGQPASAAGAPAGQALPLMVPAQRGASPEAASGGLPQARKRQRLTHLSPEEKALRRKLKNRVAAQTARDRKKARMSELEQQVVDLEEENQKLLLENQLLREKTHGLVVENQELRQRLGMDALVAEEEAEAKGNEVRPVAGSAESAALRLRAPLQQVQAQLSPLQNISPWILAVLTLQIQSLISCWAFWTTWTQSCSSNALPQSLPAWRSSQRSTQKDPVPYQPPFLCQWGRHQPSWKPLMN
Chain of Transcriptional activator Myb (Homo sapiens) (P10242 whole entry, looked up): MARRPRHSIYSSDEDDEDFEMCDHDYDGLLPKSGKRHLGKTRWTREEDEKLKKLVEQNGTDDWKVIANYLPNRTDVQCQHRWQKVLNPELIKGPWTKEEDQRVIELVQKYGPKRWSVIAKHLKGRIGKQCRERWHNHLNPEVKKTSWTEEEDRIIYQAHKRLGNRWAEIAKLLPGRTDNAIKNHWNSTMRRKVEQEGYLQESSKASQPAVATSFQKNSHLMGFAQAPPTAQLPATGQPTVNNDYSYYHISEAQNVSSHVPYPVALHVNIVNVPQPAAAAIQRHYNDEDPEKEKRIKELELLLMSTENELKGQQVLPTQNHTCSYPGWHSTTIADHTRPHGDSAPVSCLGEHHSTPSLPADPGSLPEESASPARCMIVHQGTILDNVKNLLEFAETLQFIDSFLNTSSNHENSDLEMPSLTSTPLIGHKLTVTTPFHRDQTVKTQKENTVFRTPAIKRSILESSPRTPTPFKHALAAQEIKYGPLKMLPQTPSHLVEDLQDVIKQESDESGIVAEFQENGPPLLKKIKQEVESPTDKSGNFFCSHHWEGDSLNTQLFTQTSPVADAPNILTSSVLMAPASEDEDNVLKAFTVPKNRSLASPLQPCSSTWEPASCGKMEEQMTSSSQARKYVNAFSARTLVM
Chain of Signal transducer and activator of transcription 3 (Homo sapiens) (P40763 whole entry, looked up, the tested form may be a part): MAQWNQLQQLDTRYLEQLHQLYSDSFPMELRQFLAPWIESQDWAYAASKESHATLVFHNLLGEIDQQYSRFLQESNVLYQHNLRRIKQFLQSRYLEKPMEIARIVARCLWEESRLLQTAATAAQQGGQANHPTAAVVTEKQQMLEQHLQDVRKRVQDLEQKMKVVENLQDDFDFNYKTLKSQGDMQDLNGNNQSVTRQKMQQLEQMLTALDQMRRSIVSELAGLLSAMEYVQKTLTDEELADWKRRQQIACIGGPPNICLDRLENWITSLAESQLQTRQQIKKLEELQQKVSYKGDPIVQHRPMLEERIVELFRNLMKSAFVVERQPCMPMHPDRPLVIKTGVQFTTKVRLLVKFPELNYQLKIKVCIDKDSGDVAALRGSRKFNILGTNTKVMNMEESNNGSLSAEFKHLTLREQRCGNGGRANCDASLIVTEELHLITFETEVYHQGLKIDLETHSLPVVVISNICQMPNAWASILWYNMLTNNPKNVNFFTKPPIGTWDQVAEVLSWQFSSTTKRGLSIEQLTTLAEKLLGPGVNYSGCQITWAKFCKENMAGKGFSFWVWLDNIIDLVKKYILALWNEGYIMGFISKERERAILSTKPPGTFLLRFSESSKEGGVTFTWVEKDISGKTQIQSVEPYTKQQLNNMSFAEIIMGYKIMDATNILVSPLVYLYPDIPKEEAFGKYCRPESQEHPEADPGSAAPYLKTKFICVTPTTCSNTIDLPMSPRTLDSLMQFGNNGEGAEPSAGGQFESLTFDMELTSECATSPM

In the case of `C=CC(=O)OCCCCOC(=O)C=C`, the AC50 in assay [1] was 168 µM (active); in assay [2] it was 52.4 µM (active); in [5], 70.1 µM (active); in assay [8], 54.1 µM (active); in assay [10], 158 µM (active); in assay [12] it was 26 µM (active). Moreover, the AC50 in [15] was 60.4 µM (active); in assay [20], 37.7 µM (active). Besides, the outcome in assay [3], in assay [4], in assay [6], in assay [7], in [9] and in [11] was inactive. Further, the result in [13], in assay [14], in [16], in assay [17], in assay [18] and in assay [19] was inactive.
As to `Clc1ccc(-c2ccccc2)cc1`, the outcome in assay [1], in assay [2], in [3], in assay [4], in assay [5] and in assay [6] was inactive. Further, the call in assay [7], in [8], in assay [9], in assay [11], in [13] and in assay [14] was inactive. Moreover, the outcome in [15], in assay [16], in assay [17], in [18], in assay [19] and in assay [20] was inactive. Further, the AC50 in assay [10] is 42.7 µM (active); in assay [12], 117 µM (active).
Turning to `CCCCOC(=O)CCC(=O)OCCCC`, the outcome in [1], in [2], in assay [3], in assay [4], in [5] and in assay [6] was inactive. Besides, the result in [7], in assay [8], in assay [9], in assay [10], in assay [11] and in assay [12] was inactive. Further, the call in assay [13], in assay [14], in [15], in assay [16], in assay [17] and in [18] was inactive. The call in assay [19] and in [20] was inactive.
